The structures appear in SMILES notation. Out of some 68,000 compounds screened, about 2,700 (4%) showed an effect of 50% or more. Many of the other results were omitted from the sample, so strong results are more common in it than they were.

In this assay the test system is Plasmodium berghei. The assay can be described thus: Screen against P. berghei liver stage (PbLuc), transformed with Luciferase, at 2uM. In kind it is functional, HepG2. The note with it: tested at 2 uM.
In the case of `CC(=O)NC(Cc1c[nH]c2cc(F)ccc12)C(=O)Nc1cnn(C)c1` (stereo unspecified), the INHIBITION came out at 11.32%.
Next, `CCc1nccn1C1CCCN(C(=O)c2ccc(OC)c(OC)c2)C1` (stereo unspecified): -14.17%; `Cc1cnn(CCNCc2c(C(C)C)nn(C)c2Cl)c1`: 31.81%.
With `O=S1(=O)c2ccccc2C2(CCN(Cc3cccnc3)C2)N1CC1CC1` (stereo unspecified), the INHIBITION turned out to be 30.39%.
As to `O=C(N[C@@H]1CN(Cc2cccs2)[C@@H]2CCCO[C@@H]21)C1CC1`, the INHIBITION stood at 8.91%.
Turning to `CCOc1ncccc1C(=O)NC1CC(=O)N(CC(F)(F)F)C1` (stereo unspecified), the INHIBITION is on record as -27.19%.
Then `N#Cc1cccc(N2CCC3(CCC(=O)N(CC4CCCO4)C3)CC2)n1` (stereo unspecified), with -41.11%; and `CC(C)Cc1noc(CN(C)C[C@]2(O)CCCN3CCCC[C@@H]32)n1`, with 58.09%; and `CCn1cc(CN2CCC(O)(Cn3ccc4ncccc43)CC2)cn1`, with 22.39%.
As for `CC(CNC(=O)c1ccc(Cl)cc1F)N1CCCC1` (stereo unspecified), the INHIBITION turned out to be 9.57%.
As to `CCOCCN1CCN(Cc2nnc(C3CC3)o2)CC1CC` (stereo unspecified), the INHIBITION amounted to -0.55%.
For `Cc1ccsc1C(=O)NC(C)c1ccc2c(c1)CCC(=O)N2` (stereo unspecified), the INHIBITION is given as 0.48%.
In the case of `Cc1cccc(C(=O)N2CC(=O)N(c3ccccc3Cl)CC2C)n1` (stereo unspecified), the INHIBITION is reported as 6.75%.
Then `CCC(=O)N1CCN(Cc2cnc(C)nc2)[C@H]2CS(=O)(=O)C[C@H]21`, with -36.29%; and `N#Cc1cccc(N2CCC3(CCC(=O)N(CC(N)=O)C3)CC2)n1`, with -30.57%.
Next, `O=C(CN1CCC(c2ccccc2)CC1)NCc1cc2n(n1)CCNC2`: 5.21%; `COCCN1CC2(CCCN(C(=O)NCc3ccccc3)C2)CCC1=O` (stereo unspecified): 13.53%; `Cc1noc2nc(C3CCCN(Cc4cccnc4)C3)cc(C(F)F)c12` (stereo unspecified): 39.06%.
Then `COc1cccc(-n2c(C)cc(C(=O)NC(C)(C)C(N)=O)c2C)c1`, with 50.05%.
Consider `COc1ccc(OC)c(CNC(=O)N2CCC(n3cncn3)CC2)c1`, for which the INHIBITION turned out to be 3.06%.
In the case of `CC(C)NC(=O)N1CCC2(CC1)C(=O)NCCN2Cc1ccccc1`, the INHIBITION is 5.69%.
In the case of `CNC(=O)COC1COC2(CCN(Cc3cccnc3)CC2)C1` (stereo unspecified), the INHIBITION is reported as 28.88%.
Then `Fc1cnc(N2CCn3c(CN4CCCC4)nnc3C2)nc1`, with -55.08%; and `Cn1cc(CN2CC[C@H]3O[C@@H](C(=O)NC4CC4)CC[C@H]32)cn1`, with -43.66%; and `CCc1n[nH]c(C2CN(C(=O)Cc3ccc(C)nc3)CCO2)n1` (stereo unspecified), with 36.48%.
With `Cc1cc(OCC(=O)N2CCCC(c3ccn[nH]3)C2)no1` (stereo unspecified), the INHIBITION is listed as 24.31%.
Next, `CCN1CCCC1CN(Cc1ccon1)CC1CCN(CCOC)CC1` (stereo unspecified): 55.66%.
Then `Cc1nnc(NC(=O)NCCN(C(=O)OC(C)(C)C)C2CC2)s1`, with -25.33%.
Turning to `CN(C)CCNC(=O)c1ccc(S(=O)(=O)N[C@@H]2CCNC2)cc1`, the INHIBITION is 8.31%.
Take `CSCC(=O)N1CCc2c(cnc(C)c2-c2noc(-c3cc[nH]n3)n2)C1`: the INHIBITION is given as 18.84%.
Then `Cn1nccc1C1CCN(CC(=O)NCC2CC2)CC1`, with 7.71%; and `CCNc1nc2c(s1)C(=O)CN(C(=O)NCc1ccccc1)C2`, with 52.01%; and `CC(C)c1n[nH]c(C2CN(C(=O)c3cc4c(s3)CCC4)CCO2)n1` (stereo unspecified), with 10.53%.
As for `CN(Cc1cc(F)ccc1F)CC(C)(CO)CO`, the INHIBITION was determined as 50.59%.
Then `CCN(CCC1CCN(C(=O)NCc2nncn2CC)CC1)CC1CC1`, with 56.4%.
Next, `CN(C)CCCn1ccnc1C1CCCN(c2ncc(Cl)cc2F)C1` (stereo unspecified): -18.59%; `COCCc1noc(CN2CCCC(Cn3nc(C)nc3C)C2)n1` (stereo unspecified): 30.91%; `Cc1noc(C)c1C(=O)NCC(c1ccsc1)N(C)C` (stereo unspecified): -12.82%.
Turning to `CCOc1ccc(C(=O)Nc2c(C)nc3ccc(Cl)cn3c2=O)cc1`, the INHIBITION is listed as 27%.
As to `CCc1nnc(NC(=O)N(CCOC)Cc2ccc(C)o2)s1`, the INHIBITION turned out to be 83.98%.
Then `CCCS(=O)(=O)NC(C)C(=O)NCc1ccc(N2CCCC2)nc1` (stereo unspecified), with -5.15%; and `OC1(c2ccc(F)cc2)CCN(Cc2ccccc2N2CCCC2)CC1`, with 58.02%.
Then `CCCN1CCN(C(=O)Cn2nc(C(F)(F)F)c(Br)c2C2CC2)CC1`, with -3.36%.
Then `Cc1ncsc1C(=O)N(C)Cc1ccc(Br)o1`, with -21.99%.
As for `Cc1nnc(SC2CCN(c3sccc3C#N)C2=O)[nH]1` (stereo unspecified), the INHIBITION is 6%.
Then `CCS(=O)(=O)N1CCc2ccc(NC(=O)Nc3cccc(SC)c3)cc21`, with 47.4%.
For `CC(NCC1CCN(CCO)CC1)c1ccc(Cl)cc1` (stereo unspecified), the INHIBITION came out at 56.49%.
Regarding `Cc1ccc(CN2CC[C@@H]3[C@@H]2CCN3C(=O)Cc2cccs2)o1`, the INHIBITION was determined as -45.36%.
For the compound `COCCN1C(=O)CCC12CCCN(Cc1ccccc1F)C2` (stereo unspecified), the INHIBITION is recorded as 7.88%.
In the case of `Cc1cc2c(=O)n(CCSc3cnn[nH]3)cnc2s1`, the INHIBITION stood at 39.99%.
Turning to `Cc1cccc(N2CCC3(CCCN3Cc3c(C)nn(C)c3C)CC2)n1`, the INHIBITION is reported as -28.5%.

The values above are taken from ChEMBL document CHEMBL4513216, “Probing the Open Global Health Chemical Diversity Library for Multistage-Active Starting Points for Next-Generation Antimalarials” (ACS Infect Dis, 2020).
